Pf growth 48h: Primary qHTS for delayed death inhibitors of the malarial parasite plastid, 48 hour incubation; AID 504832, 2011; 310,000 compounds, 5.9% hits; Potency, µM (highest dose often 28.7 µM), inactives show at the top dose activity change, negative = inhibition, actives largely listed as inhibitors; P. falciparum luciferase growth in erythrocytes, 48 h; further: potency means the concentration at half of the fitted maximal effect; on the % scale 0 is the no-effect control and ±100 the full control effect
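Growth was read as firefly luciferase luminescence after a 48 h, 37 C, 5% CO2 exposure of compounds to reporter-bearing P. falciparum cultures (0.1% parasitemia, 2% hematocrit final) in Albumax-supplemented RPMI 1640.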
Shiga inhibitor: A qHTS for Small Molecule Inhibitors of Shiga Toxin | Vero cells, Shiga toxin protein synthesis inhibition reporter | inhibition, % at 38.7 µM | 290,000 compounds, 9.2% hits | AID 2315, 2010; in the data active means inhibition mostly above about 28%, no sharp cut-off; inactive means mostly below about 43%; further: 0% is about no effect
Cycloheximide cs: Cycloheximide Counterscreen for Small Molecule Inhibitors of Shiga Toxin. 300,000 compounds, 12% hits. cell reporter, cycloheximide protein synthesis inhibition counterscreen. max response, %; in the data active means max response mostly above about 13%, no sharp cut-off; inactive means mostly below about 14%; further: read at 38.3 µM for the half of the compounds with a filed dose; 0% is about no effect
NS1 inh: qHTS Assay for Inhibitors of Influenza NS1 Protein Function; Potency, µM (doses to about 46.1 µM), inactives show top-dose activity, positive = more growth; 270,000 compounds, 0.4% hits; AID 2326, 2010; calls by dose curve; further: potency means the concentration at half of the fitted maximal effect; actives are rising curves; nearly all actives have a fitted effect of over 50% in size
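Compounds were scored for reversing the slow growth caused by influenza A NS1 in S. cerevisiae, measured by optical density at 600 nm. Assay medium contained 2% galactose at pH 6.0; NS1-free yeast of the same strain were the positive control.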
Pf growth 96h: Primary qHTS for delayed death inhibitors of the malarial parasite plastid, 96 hour incubation | P. falciparum luciferase reporter growth, 96 h | Potency, µM (titrated, usually from 28.7 µM), without a hit: at the highest dose activity change, negative = inhibition, usual class: inhibitors | 320,000 compounds, 6.9% hits | AID 504834, 2011; further: potency means the concentration at half of the fitted maximal effect; on the % scale 0 is the no-effect control and ±100 the full control effect
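Luminescence readout: decreased luciferase signal marks inhibited growth of reporter-expressing P. falciparum in infected red cells (2% hematocrit, 0.05% parasitemia final), exposed to compound two generations (96 h, 37 C, 5% CO2).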
Active calls of the source: *; [ ] = remark or other dose. A selection: hits, their analogues and other compounds. The true share with any hit is near 21%. Unless noted, the call rests on the fitted dose curve; in most records, active means well fitted inhibition curve with a large enough effect; inconclusive means small, poorly fitted or top-dose-only effect, or another doubt; inactive means no such curve, though single readings can be large or run the other way.

`CCOCCCNC(=O)C(c1ccc(C)cc1)N(Cc1cccs1)C(=O)CNC(C)=O` (stereo not given) gave Pf growth 48h 3%, Shiga inhibitor -15, Cycloheximide cs -2, NS1 inh -2% and Pf growth 96h 0%.
CCC(=O)N1c2ccc(S(=O)(=O)NCCc3ccccc3)cc2CC1C (stereo not given) was read as Pf growth 48h 18%, Shiga inhibitor 2, Cycloheximide cs 2, NS1 inh -8% and Pf growth 96h 3%.
O=C(c1ccccc1)c1nc2ccccc2n(CCCn2c(=O)c(C(=O)c3ccccc3)nc3ccccc32)c1=O was read as Pf growth 48h 3.7µM*, Shiga inhibitor 9, Cycloheximide cs -1, NS1 inh 28% and Pf growth 96h inconclusive.
O=C(Nc1cccnc1Cl)c1cc(-c2ccc(O)cc2)on1 was read as Pf growth 48h 40%, Shiga inhibitor 73*, Cycloheximide cs 25*, NS1 inh 4% and Pf growth 96h -20%.
Screening CCOc1cc(/C=N/N=C(\N)c2nonc2N)cc(Br)c1OCc1cccc2ccccc12 returned Pf growth 48h -2%, Shiga inhibitor -11, Cycloheximide cs -2 and NS1 inh 2%.
For CCN(CC)c1ccc(/C=N/NC(=O)c2ccco2)cc1 the results were Pf growth 48h 11%, Shiga inhibitor 53*, Cycloheximide cs 49*, NS1 inh -25% and Pf growth 96h inconclusive.
CCOc1ccc(N(CC(=O)NC(C)(C)C)C(=O)c2ccco2)cc1 was read as Pf growth 48h -14%, Shiga inhibitor -18, Cycloheximide cs -1, NS1 inh -2% and Pf growth 96h -7%.
For COc1cc(NC(=O)c2ccc3c(c2)OCO3)ccc1NC(=O)c1ccco1 the results were Pf growth 48h 21%, Shiga inhibitor 4, Cycloheximide cs 1, NS1 inh 9% and Pf growth 96h -13%.
For O=C(CSc1nc(C2CC2)nc2ccccc12)N1c2ccccc2Sc2ccc(C(F)(F)F)cc21 the results were Pf growth 48h inconclusive, Shiga inhibitor -8, Cycloheximide cs 1, NS1 inh 24% and Pf growth 96h inconclusive.
`O=C(NC(=S)Nc1cc(Cl)ccc1O)c1cccc(Br)c1` gave Pf growth 48h inconclusive, Shiga inhibitor 90*, Cycloheximide cs 42*, NS1 inh -70% and Pf growth 96h 3.3µM*.
CCOC(=O)c1c(NC2OC(=O)c3c2ccc(OC)c3OC)sc(C(=O)OC(C)(C)C)c1C (stereo not given) was read as Pf growth 48h inconclusive, Shiga inhibitor active, Cycloheximide cs 31*, NS1 inh 5% and Pf growth 96h inconclusive.
`CCC(CO)NCC#Cc1ccccc1` (stereo not given) gave Pf growth 48h 15%, Shiga inhibitor -8, Cycloheximide cs 5, NS1 inh 2% and Pf growth 96h 93%.
Screening COc1ccc(Cn2c(=O)c3[nH]cnc3n(-c3ccc(C)cc3)c2=O)cc1 returned Pf growth 48h inconclusive, Shiga inhibitor -7, Cycloheximide cs 6, NS1 inh 1% and Pf growth 96h 2.3µM*.
For COc1ccccc1-c1nnc(SC(C(=O)c2c[nH]c3ccccc23)c2ccccc2)n1C (stereo not given) the results were Pf growth 48h inconclusive, Shiga inhibitor -16, Cycloheximide cs -1, NS1 inh inconclusive and Pf growth 96h inconclusive.
For COc1ccccc1NS(=O)(=O)c1ccc2oc(SCc3ccc(C#N)cc3)nc2c1 the results were Pf growth 48h -24%, Shiga inhibitor -9, Cycloheximide cs 1, NS1 inh 5% and Pf growth 96h 9.3µM*.
Cc1cc(Cl)cc(Cl)c1CNc1c([N+](=O)[O-])c(=O)oc2ccccc12 was read as Pf growth 48h 1%, Shiga inhibitor 8, Cycloheximide cs -3, NS1 inh -3% and Pf growth 96h 5%.
`Cc1cc(NC(=O)C2CC(=O)N(c3ccccc3Cl)C2)no1` (stereo not given) gave Pf growth 48h 8%, Shiga inhibitor 11, Cycloheximide cs -2, NS1 inh 3% and Pf growth 96h inconclusive.
Screening CCCCNc1nc(N(C)c2ccccc2)nc(-n2ccnc2)n1 returned Pf growth 48h 17µM*, Shiga inhibitor -3, Cycloheximide cs -3, NS1 inh -151% and Pf growth 96h 0%.
COc1ccc(OCC(=O)N/N=C2\CCCc3ccccc32)cc1 was read as Pf growth 48h 30%, Shiga inhibitor -21, Cycloheximide cs 0, NS1 inh -8% and Pf growth 96h inconclusive.
Cn1cccc1Cc1nnc(SCC(=O)Nc2ccc(F)cc2)n1-c1ccc(F)cc1 was read as Pf growth 48h inconclusive, Shiga inhibitor -18, Cycloheximide cs -5, NS1 inh -28% and Pf growth 96h 31%.
CC(=O)Nc1scc(C)c1-c1nc2ccccc2s1 was read as Pf growth 48h inconclusive, Shiga inhibitor 4, Cycloheximide cs 8, NS1 inh -2% and Pf growth 96h 0%.
Cn1c(=O)c2c(nc3sccn32)n(C)c1=O was read as Pf growth 48h 1%, Shiga inhibitor 11, Cycloheximide cs 20*, NS1 inh 0% and Pf growth 96h -25%.
`CCOC(=O)N1CCN(C(=O)c2cn(CC(C)C)c(=O)c3c2c2ccccc2n3C)CC1` gave Pf growth 48h 10µM*, Shiga inhibitor 39, Cycloheximide cs -7, NS1 inh -4% and Pf growth 96h 34%.
For CC1=CCC(COC(=O)Nc2ccccc2)CC1 (stereo not given) the results were Pf growth 48h 274%, Shiga inhibitor 82*, Cycloheximide cs 51*, NS1 inh -111% and Pf growth 96h 2%.
Screening Cc1ccccc1NC(=O)CC1SC(=O)N(c2ccccc2)C1=O (stereo not given) returned Pf growth 48h 57%, Shiga inhibitor 64*, Cycloheximide cs 47* and NS1 inh inconclusive.
O=C(c1ccc2c3c(cccc13)CC2)C1CCCN(Cc2ccc(OCCO)cc2)C1 (stereo not given) was read as Pf growth 48h 6.6µM*, Shiga inhibitor 2, Cycloheximide cs 2, NS1 inh 0% and Pf growth 96h 4%.
CNC(=O)CSc1nc(N)c2c3c(sc2n1)CCC3 was read as Pf growth 48h 30%, Shiga inhibitor 2, Cycloheximide cs 9, NS1 inh 3% and Pf growth 96h 29%.
Cc1nn2c(NCc3ccccn3)cc(C(C)C)nc2c1-c1ccccc1 was read as Pf growth 48h 1.7µM*, Shiga inhibitor -5, Cycloheximide cs 1, NS1 inh -81% and Pf growth 96h 1.7µM*.
For CSc1cccc(NC(=S)NCCCN2CCN(c3ccc(F)cc3)CC2)c1 the results were Pf growth 48h inconclusive, Shiga inhibitor -12, Cycloheximide cs -1, NS1 inh 2% and Pf growth 96h 8.3µM*.
For CCCCCC(=O)NC(=S)Nc1ccc(N2CCOCC2)cc1 the results were Pf growth 48h -20%, Shiga inhibitor -8, Cycloheximide cs 12, NS1 inh 10% and Pf growth 96h 4%.
CCc1noc(C)c1C(=O)Nc1nc2ccc(F)cc2s1 was read as Pf growth 48h 165% and Pf growth 96h 120%.
Screening O=[N+]([O-])c1cc2c(cc1/C=N\NS(=O)(=O)c1ccccc1)OCO2 returned Pf growth 48h 5%, Shiga inhibitor -8, Cycloheximide cs -1, NS1 inh 7% and Pf growth 96h 10%.
